Data on 14 compounds can be found in PubChem BioAssay (NCI).

About 83,000 compounds went through this panel and 20% of them were active in at least one assay; those are over-represented in the sample as a whole.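 Growth was measured after 48 h exposure to one concentration of compound in 96-well plates. Values under 10 count as active.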 Values without a mark were called inactive. Activity calls are given as the source filed them.

The test concerns MDA-MB-468 breast. The test can be described thus: NCI-60 one-dose screen, 48 h (100 = growth as untreated, 0 = no growth, -100 = all killed). Particulars: 10 µM unless noted.
For `CNC(=O)c1c(I)c(NC(C)=O)c(I)c(C(=O)O)c1I`, the growth was 102%. Turning to `CS(=O)(=O)c1ccc(C(=O)N/N=C/c2cccc3ccccc23)cc1`, the growth was 74.2%. Next, `CN(C)c1ccc(/C=C2\C=C(c3nc4ccccc4s3)OC2=O)cc1`: 79.8%; `Nc1nc(Nc2ccccc2)c(C=Nc2ccccc2)c(=O)[nH]1`: 99.6%; `Oc1ccccc1-c1nc2ccccn2c1NCCN1CCOCC1`: 109%.

Regarding `CN1CCN(C(=O)OCc2nc3c(N4CCOCC4)nc(-c4ccccc4)nc3n2C)CC1`, the growth is -59% (active). Under `CCOC(=O)C1=CSC2=NC3=C(CCC/C3=C\c3ccc(Cl)cc3)C(c3ccc(Cl)cc3)N12` (centres undefined) stands 84.9%; under `C=CCOC1=CC(=O)c2ccccc2C1=O`, 29.2%. Next, `COc1ccc(/C=C2/SC(=O)N(CC(=O)N3CCN(c4cc5c(cc4F)c(=O)c(C(=O)O)cn5C4CC4)CC3)C2=O)cc1`: 108%. As for `COC(=O)c1nc(-c2ccc(C)cc2)oc1S(=O)(=O)c1ccc(Cl)cc1`, the growth is 101%. Next, `O=C1C(=O)N(Cc2ccc(-c3ccccc3)cc2)c2ccc(OC(F)(F)F)cc21`: 25%; `CCNC(=O)N1CCc2cc(OC)c(OCCc3ccc(OC)cc3)cc2C1c1ccc([N+](=O)[O-])cc1C` (centres undefined): -5.05% (active). Next, `Nc1c(C(=O)Nc2ccccc2)sc2nc3c(cc12)CN(C(=O)OCc1ccccc1)CC3`: 63.8%; `O=C1C(=O)c2ccccc2C(O)=C1CCCc1ccc(C2CCCCC2)cc1`: 17.5%.
